From PubChem BioAssay AID1159580 (chemical genetic matrix, 2015)
Hit rate of the full screen: of about 5,500 compounds, about 2,000 (36%) were called active. Another 18% or so got no clear call; they are omitted. Cut-off read from the data, not from the text of the source: active = normalized growth mostly below about 0.91 (no sharp cut-off); inconclusive = no clear call, values can overlap the other calls; inactive = mostly above about 0.92. The list shows a part of the results.

Experiment: chemical genetic growth profiling, strain panel (AID 1159580);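 note: tested at 20 µM; growth read once vehicle control cultures reached saturation at 30 °C; 1 = growth at the plate median or of vehicle wells; lower values mean less growth of the strain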
Settings: growth OD

Measured: normalized growth

CC(C)N(C(=O)SCC(Cl)=C(Cl)Cl)C(C)C
inactive: S. cerevisiae deletion strains, locus YAL013W, strain DEP1, hits give low values 1.01 | S. cerevisiae deletion strains, locus YBR021W, strain FUR4, hits give low values 1.01 | S. cerevisiae deletion strains, locus YBR229C, strain ROT2, hits give low values 1.01 | S. cerevisiae deletion strains, locus YCL029C, strain bik1, hits give low values 1.01 | S. cerevisiae deletion strains, locus YDL035C, strain GPR1, hits give low values 1.01 | S. cerevisiae deletion strains, locus YDL074C, strain BRE1, hits give low values 1.04 | S. cerevisiae deletion strains, locus YDL101C, strain DUN1, hits give low values 1.02 | S. cerevisiae deletion strains, locus YDL134C, strain PPH21, hits give low values 1.02 | S. cerevisiae deletion strains, locus YDL185W, strain tfp1, hits give low values 0.999 | S. cerevisiae deletion strains, locus YDL192W, strain arf1, hits give low values 0.998 | S. cerevisiae deletion strains, locus YDR101C, strain arx1, hits give low values 0.998 | S. cerevisiae deletion strains, locus YDR150W, strain NUM1, hits give low values 1.02 | S. cerevisiae deletion strains, locus YDR162C, strain NBP2, hits give low values 1.02 | S. cerevisiae deletion strains, locus YDR318W, strain mcm21, hits give low values 1 | S. cerevisiae deletion strains, locus YDR388W, hits give low values 1 | S. cerevisiae deletion strains, locus YDR502C, strain sam2, hits give low values 1 | S. cerevisiae deletion strains, locus YEL061C, strain CIN8, hits give low values 1.01 | S. cerevisiae deletion strains, locus YER110C, hits give low values 0.998 | S. cerevisiae deletion strains, locus YER155C, strain BEM2, hits give low values 1.02 | S. cerevisiae deletion strains, locus YER167W, strain BCK2, hits give low values 1.03 | S. cerevisiae deletion strains, locus YGL078C, strain dbp3, hits give low values 0.996 | S. cerevisiae deletion strains, locus YGL086W, strain mad1, hits give low values 1.01 | S. cerevisiae deletion strains, locus YGL248W, strain PDE1, hits give low values 1.02 | S. cerevisiae deletion strains, locus YGR078C, strain PAC10, hits give low values 1.02 | S. cerevisiae deletion strains, locus YGR135W, strain pre9, hits give low values 0.995 | S. cerevisiae deletion strains, locus YGR229C, strain SMI1, hits give low values 1.04 | S. cerevisiae deletion strains, locus YGR252W, strain gcn5, hits give low values 0.945 | S. cerevisiae deletion strains, locus YHR030C, strain SLT2, hits give low values 1.02 | S. cerevisiae deletion strains, locus YHR079C, strain IRE1 (second series), hits give low values 1 | S. cerevisiae deletion strains, locus YHR094C, strain hxt1, hits give low values 1.01 | S. cerevisiae deletion strains, locus YHR200W, strain rpn10, hits give low values 1 | S. cerevisiae deletion strains, locus YIL066C, strain RNR3, hits give low values 1.02 | S. cerevisiae deletion strains, locus YIL073C, strain SPO22, hits give low values 1.04 | S. cerevisiae deletion strains, locus YIL125W, strain kgd1, hits give low values 1 | S. cerevisiae deletion strains, locus YIR030C, strain dcg1, hits give low values 1 | S. cerevisiae deletion strains, locus YJL095W, strain BCK1, hits give low values 1.03 | S. cerevisiae deletion strains, locus YJL134W, strain LCB3, hits give low values 1.02 | S. cerevisiae deletion strains, locus YJL168C, strain set2, hits give low values 1 | S. cerevisiae deletion strains, locus YJL187C, strain SWE1 (second series), hits give low values 1.01 | S. cerevisiae deletion strains, locus YJR043C, strain POL32, hits give low values 1.01 | S. cerevisiae deletion strains, locus YJR075W, strain HOC1, hits give low values 1.03 | S. cerevisiae deletion strains, locus YKL009W, strain mrt4, hits give low values 1.01 | S. cerevisiae deletion strains, locus YKL068W, hits give low values 1.01 | S. cerevisiae deletion strains, locus YKL085W, strain MDH1 (second series), hits give low values 1.01 | S. cerevisiae deletion strains, locus YKL085W, strain MDH1, hits give low values 1.01 | S. cerevisiae deletion strains, locus YKL190W, strain CNB1, hits give low values 1.04 | S. cerevisiae deletion strains, locus YKR001C, strain vps1, hits give low values 0.987 | S. cerevisiae deletion strains, locus YLR039C, strain RIC1, hits give low values 0.9 | S. cerevisiae deletion strains, locus YLR058C, strain SHM2, hits give low values 1.01 | S. cerevisiae deletion strains, locus YLR102C, strain apc9, hits give low values 1.01 | S. cerevisiae deletion strains, locus YLR262C, strain YPT6, hits give low values 0.977 | S. cerevisiae deletion strains, locus YLR268W, strain sec22, hits give low values 0.981 | S. cerevisiae deletion strains, locus YLR330W, strain CHS5, hits give low values 1.01 | S. cerevisiae deletion strains, locus YLR342W, strain FKS1 (second series), hits give low values 1.02 | S. cerevisiae deletion strains, locus YLR371W, strain rom2, hits give low values 1 | S. cerevisiae deletion strains, locus YLR418C, strain cdc73, hits give low values 0.996 | S. cerevisiae deletion strains, locus YML016C, strain PPZ1, hits give low values 1.02 | S. cerevisiae deletion strains, locus YML032C, strain rad52, hits give low values 1 | S. cerevisiae deletion strains, locus YML124C, strain tub3, hits give low values 1 | S. cerevisiae deletion strains, locus YMR078C, strain ctf18, hits give low values 1.01 | S. cerevisiae deletion strains, locus YMR223W, strain ubp8, hits give low values 0.998 | S. cerevisiae deletion strains, locus YMR263W, strain SAP30, hits give low values 1.03 | S. cerevisiae deletion strains, locus YMR307W, strain GAS1, hits give low values 1.01 | S. cerevisiae deletion strains, locus YNL067W, strain RPL9B, hits give low values 1.02 | S. cerevisiae deletion strains, locus YNL128W, strain TEP1, hits give low values 1.02 | S. cerevisiae deletion strains, locus YNL153C, strain GIM3, hits give low values 1.01 | S. cerevisiae deletion strains, locus YNL233W, strain BNI4, hits give low values 1.02 | S. cerevisiae deletion strains, locus YNL250W, strain rad50, hits give low values 0.999 | S. cerevisiae deletion strains, locus YNL271C, strain bni1, hits give low values 1 | S. cerevisiae deletion strains, locus YNL298W, strain CLA4, hits give low values 0.986 | S. cerevisiae deletion strains, locus YNL307C, strain MCK1, hits give low values 0.979 | S. cerevisiae deletion strains, locus YNL322C, strain KRE1, hits give low values 1.01 | S. cerevisiae deletion strains, locus YNR052C, strain pop2, hits give low values 1 | S. cerevisiae deletion strains, locus YOL006C, strain TOP1, hits give low values 1.08 | S. cerevisiae deletion strains, locus YOL012C, strain htz1 0.763 | S. cerevisiae deletion strains, locus YOL147C, strain pex11, hits give low values 1 | S. cerevisiae deletion strains, locus YOR061W, strain CKA2, hits give low values 1.02 | S. cerevisiae deletion strains, locus YOR069W, strain VPS5, hits give low values 1.02 | S. cerevisiae deletion strains, locus YOR136W, strain idh2, hits give low values 0.996 | S. cerevisiae deletion strains, locus YOR144C, strain elg1, hits give low values 1.01 | S. cerevisiae deletion strains, locus YOR184W, strain ser1, hits give low values 0.99 | S. cerevisiae deletion strains, locus YOR316C, strain cot1, hits give low values 1.01 | S. cerevisiae deletion strains, locus YPL055C, strain LGE1, hits give low values 1.04 | S. cerevisiae deletion strains, locus YPL241C, strain CIN2, hits give low values 1.02 | S. cerevisiae deletion strains, locus YPR119W, strain clb2, hits give low values 1 | S. cerevisiae deletion strains, locus YPR141C, strain kar3, hits give low values 1 | S. cerevisiae deletion strains, locus YPR163C, strain tif3, hits give low values 0.998 | S. cerevisiae deletion strains, locus YPR167C, strain met16, hits give low values 1.01 | S. cerevisiae deletion strains, strain wtn01, hits give low values 0.998 | S. cerevisiae strains, strain wild type, hits give low values 1.01
